Measured values published in PubChem BioAssay AID1159580 (chemical genetic matrix, 2015).
Several values for one entry are separate records, joined by “and”; a condition that tells them apart may be missing. Equal entries are not always repeated. In all, about 5,500 compounds went through this assay and about 2,000 (36%) were called active. Inconclusive results (about 18%) are left out. No stated cut-off is given here; in the data, active means normalized growth mostly below about 0.91 (no sharp cut-off); inconclusive means no clear call, values can overlap the other calls; inactive means mostly above about 0.92. Some of the results follow.

Experiment: chemical genetic growth profiling, strain panel (AID 1159580);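 further: tested at 20 µM; growth read once vehicle control cultures reached saturation at 30 °C; 1 = growth at the plate median or of vehicle wells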
Conditions: S. cerevisiae deletion strains, growth OD

Measured: normalized growth

COc1c(O)cccc1O
inactive: locus YAL013W, strain DEP1, stronger effect = lower value 0.993 | locus YAL021C, strain ccr4, stronger effect = lower value 0.997 | locus YAL026C, strain drs2, stronger effect = lower value 1.04 | locus YAL030W, strain snc1, stronger effect = lower value 1.02 | locus YBL061C, strain skt5, stronger effect = lower value 1.02 | locus YBR009C, strain hhf1, stronger effect = lower value 1.01 | locus YBR021W, strain FUR4, stronger effect = lower value 1.04 | locus YBR023C, strain chs3, stronger effect = lower value 1.02 | locus YBR171W, strain sec66, stronger effect = lower value 1.03 | locus YBR229C, strain ROT2, stronger effect = lower value 1.01 | locus YBR231C, strain swc5, stronger effect = lower value 1.03 | locus YBR279W, strain paf1, stronger effect = lower value 1.02 | locus YCL011C, strain gbp2, stronger effect = lower value 1.04 | locus YCL016C, strain dcc1, stronger effect = lower value 1.02 | locus YCL029C, strain bik1, stronger effect = lower value 1.01 | locus YCL061C, strain MRC1, stronger effect = lower value 1.02 | locus YCL069W, strain vba3, stronger effect = lower value 1.03 | locus YCR088W, strain abp1, stronger effect = lower value 1.02 | locus YDL005C, strain med2, stronger effect = lower value 1.03 | locus YDL035C, strain GPR1, stronger effect = lower value 1.02 | locus YDL040C, strain nat1, stronger effect = lower value 1.01 | locus YDL074C, strain BRE1, stronger effect = lower value 1.09 | locus YDL101C, strain DUN1, stronger effect = lower value 1.01 | locus YDL134C, strain PPH21, stronger effect = lower value 1.06 | locus YDL185W, strain tfp1, stronger effect = lower value 1.02 | locus YDL192W, strain arf1, stronger effect = lower value 1.04 | locus YDR001C, strain nth1, stronger effect = lower value 1.02 | locus YDR069C, strain doa4, stronger effect = lower value 1.02 | locus YDR101C, strain arx1, stronger effect = lower value 1 | locus YDR137W, strain rgp1, stronger effect = lower value 1.04 | locus YDR150W, strain NUM1, stronger effect = lower value 0.999 | locus YDR159W, strain sac3, stronger effect = lower value 1.02 | locus YDR162C, strain NBP2, stronger effect = lower value 1.03 | locus YDR195W, strain ref2 1.02 | locus YDR297W, strain sur2, stronger effect = lower value 1.05 | locus YDR318W, strain mcm21, stronger effect = lower value 1.03 | locus YDR334W, strain swr1, stronger effect = lower value 1.03 | locus YDR335W, strain msn5, stronger effect = lower value 1.03 | locus YDR388W, stronger effect = lower value 0.996 | locus YDR392W, strain spt3, stronger effect = lower value 1.02 | locus YDR502C, strain sam2, stronger effect = lower value 1.03 | locus YEL003W, strain gim4, stronger effect = lower value 1.02 | locus YEL037C, strain rad23, stronger effect = lower value 1.02 | locus YEL061C, strain CIN8 (second series), stronger effect = lower value 1.02 | locus YEL061C, strain CIN8, stronger effect = lower value 0.973 | locus YER015W, strain faa2, stronger effect = lower value 1.02 | locus YER016W, strain bim1, stronger effect = lower value 1.02 | locus YER110C, stronger effect = lower value 1.02 | locus YER111C, strain swi4, stronger effect = lower value 1.02 | locus YER155C, strain BEM2 (second series), stronger effect = lower value 1.01 | locus YER155C, strain BEM2, stronger effect = lower value 0.997 | locus YER167W, strain BCK2, stronger effect = lower value 0.98 | locus YFR010W, strain ubp6, stronger effect = lower value 1.03 | locus YGL078C, strain dbp3, stronger effect = lower value 1.04 | locus YGL086W, strain mad1, stronger effect = lower value 1.03 | locus YGL167C, strain pmr1, stronger effect = lower value 1.03 | locus YGL173C, strain kem1, stronger effect = lower value 1.02 | locus YGL227W, strain vid30, stronger effect = lower value 1.02 | locus YGL240W, strain doc1, stronger effect = lower value 1.02 | locus YGL248W, strain PDE1, stronger effect = lower value 1.04 | locus YGL253W, strain hxk2, stronger effect = lower value 1.05 | locus YGR135W, strain pre9, stronger effect = lower value 1.04 | locus YGR252W, strain gcn5, stronger effect = lower value 1.13 | locus YHR013C, strain ard1, stronger effect = lower value 1.04 | locus YHR027C, strain rpn1, stronger effect = lower value 1.02 | locus YHR030C, strain SLT2, stronger effect = lower value 1.01 and 1.06 | locus YHR079C, strain IRE1 (second series), stronger effect = lower value 1.01 | locus YHR079C, strain IRE1, stronger effect = lower value 1.05 | locus YHR094C, strain hxt1, stronger effect = lower value 1.01 | locus YHR129C, strain ARP1, stronger effect = lower value 0.99 | locus YHR142W, strain chs7, stronger effect = lower value 1.07 | locus YHR200W, strain rpn10, stronger effect = lower value 1.02 | locus YIL066C, strain RNR3, stronger effect = lower value 1.01 | locus YIL073C, strain SPO22, stronger effect = lower value 1.14 | locus YIL125W, strain kgd1, stronger effect = lower value 1 | locus YIR030C, strain dcg1, stronger effect = lower value 1.02 | locus YJL092W, strain hpr5, stronger effect = lower value 1.02 | locus YJL095W, strain BCK1 (second series), stronger effect = lower value 1.02 | locus YJL095W, strain BCK1, stronger effect = lower value 1.11 and 1.04 | locus YJL115W, strain asf1, stronger effect = lower value 1.04 | locus YJL129C, strain trk1, stronger effect = lower value 1.06 | locus YJL134W, strain LCB3, stronger effect = lower value 0.999 | locus YJL154C, strain vps35, stronger effect = lower value 1.02 | locus YJL164C, strain tpk1, stronger effect = lower value 1.02 | locus YJL166W, strain qcr8, stronger effect = lower value 1.03 | locus YJL168C, strain set2, stronger effect = lower value 1.01 | locus YJL187C, strain SWE1 (second series), stronger effect = lower value 1.03
